# Assay results published in article PMC8384837, “Expanding the binding specificity for RNA recognition by a PUF domain”.
# Residue numbers refer to the chain shown, from its start.
# Assays:
# Experiment in all cases: yeast three-hybrid, YBZ-1, SC-Leu-His + 0.5 mM 3-AT, 4 days
# Conditions in all cases: tags: N-Gal4 AD-HA kept; label: inside an RPR1-promoter hybrid RNA with tandem MS2 sites; ssRNA
# PUM1 PUF domain R5-LSR = PUM1 PUF domain R5-LSR (Homo sapiens, UniProt Q14671 828-1176, C1007L;R1008S;Q1011R)
# Summary of the method: (§1)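 Repeat regions from input (SC-Leu) and selection (SC-Leu-His + 0.5 mM 3-AT) plates were PCR-amplified and Illumina-sequenced after four days of growth. The cells were strain YBZ-1 with a LexA–MS2 coat fusion and a HIS3 reporter, co-expressing Pumilio-1 PUF domain libraries and matching RNA elements from a centromeric plasmid. The interaction score is the log change in variant frequency from input to selection, taken in log2 with a pseudocount of 1 for absent variants.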
# PUM1 PUF domain R4-SRA = PUM1 PUF domain R4-SRA (Homo sapiens, UniProt Q14671 828-1176, N971S;H972R;Q975A)
# Summary of the method: as §1
# PUM1 PUF domain R8-KRI = PUM1 PUF domain R8-KRI (Homo sapiens, UniProt Q14671 828-1176, N1122K;Y1123R;Q1126I)
# Summary of the method: as §1
# PUM1 PUF domain R8-RHC = PUM1 PUF domain R8-RHC (Homo sapiens, UniProt Q14671 828-1176, N1122R;Y1123H;Q1126C)
# Summary of the method: as §1
# PUM1 PUF domain R2-DWI = PUM1 PUF domain R2-DWI (Homo sapiens, UniProt Q14671 828-1176, N899D;Y900W;Q903I)
# Summary of the method: as §1
# PUM1 PUF domain R6-KWA = target: T1, PUM1 PUF domain R6-KWA (Homo sapiens, UniProt Q14671 828-1176, N1043K;Y1044W;Q1047A)
# T1 sequence: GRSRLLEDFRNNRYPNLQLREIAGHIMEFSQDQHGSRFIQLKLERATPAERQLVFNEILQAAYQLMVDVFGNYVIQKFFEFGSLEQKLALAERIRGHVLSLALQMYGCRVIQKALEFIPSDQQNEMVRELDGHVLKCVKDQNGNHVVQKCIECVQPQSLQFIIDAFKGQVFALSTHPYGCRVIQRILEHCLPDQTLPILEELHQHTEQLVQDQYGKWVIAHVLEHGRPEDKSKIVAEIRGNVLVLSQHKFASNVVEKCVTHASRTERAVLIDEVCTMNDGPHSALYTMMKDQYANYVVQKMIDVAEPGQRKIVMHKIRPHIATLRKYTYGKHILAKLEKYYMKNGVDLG
# Summary of the method: as §1
# PUM1 PUF domain R6-RFG = target: T2, PUM1 PUF domain R6-RFG (Homo sapiens, UniProt Q14671 828-1176, N1043R;Y1044F;Q1047G)
# T2 sequence: T1 sequence with K216R, W217F, A220G
# Summary of the method: as §1
# PUM1 PUF domain R6-YHR = target: T3, PUM1 PUF domain R6-YHR (Homo sapiens, UniProt Q14671 828-1176, N1043Y;Y1044H;Q1047R)
# T3 sequence: T1 sequence with K216Y, W217H, A220R
# Summary of the method: as §1
# PUM1 PUF domain R6-SHK = target: T4, PUM1 PUF domain R6-SHK (Homo sapiens, UniProt Q14671 828-1176, N1043S;Y1044H;Q1047K)
# T4 sequence: T1 sequence with K216S, W217H, A220K
# Summary of the method: as §1
# PUM1 PUF domain R6-LHS = target: T5, PUM1 PUF domain R6-LHS (Homo sapiens, UniProt Q14671 828-1176, N1043L;Y1044H;Q1047S)
# T5 sequence: T1 sequence with K216L, W217H, A220S
# Summary of the method: as §1
sequence,measurement,setting,value
GGCUAGAACUAGUGGAUCCCCCGGCGCCCGGCGGCUCGAGCCCGGGUAAGUGUCAAUAGUCUGCAUGCCGCCGGGCGCCAUGCCUGCAGGUCGACUCUAGAAAACAUG,binding signal,PUM1 PUF domain R5-LSR,2.6 log2 enrichment (interaction score)
GGCUAGAACUAGUGGAUCCCCCGGCGCCCGGCGGCUCGAGCCCGGGUAAGUGUACAUAGUCUGCAUGCCGCCGGGCGCCAUGCCUGCAGGUCGACUCUAGAAAACAUG,binding signal,PUM1 PUF domain R4-SRA,1.76 log2 enrichment (interaction score)
GGCUAGAACUAGUGGAUCCCCCGGCGCCCGGCGGCUCGAGCCCGGGUAAGCGUAAAUAGUCUGCAUGCCGCCGGGCGCCAUGCCUGCAGGUCGACUCUAGAAAACAUG,binding signal,PUM1 PUF domain R8-KRI,2.91 log2 enrichment (interaction score)
same,binding signal,PUM1 PUF domain R8-RHC,4.55 log2 enrichment (interaction score)
GGCUAGAACUAGUGGAUCCCCCGGCGCCCGGCGGCUCGAGCCCGGGUAAGUGUAUAUAGUCUGCAUGCCGCCGGGCGCCAUGCCUGCAGGUCGACUCUAGAAAACAUG,binding signal,PUM1 PUF domain R4-SRA,1.92 log2 enrichment (interaction score)
GGCUAGAACUAGUGGAUCCCCCGGCGCCCGGCGGCUCGAGCCCGGGUAAGUGUAAAAAGUCUGCAUGCCGCCGGGCGCCAUGCCUGCAGGUCGACUCUAGAAAACAUG,binding signal,PUM1 PUF domain R2-DWI,6.3 log2 enrichment (interaction score)
GGCUAGAACUAGUGGAUCCCCCGGCGCCCGGCGGCUCGAGCCCGGGUAAGUGAAAAUAGUCUGCAUGCCGCCGGGCGCCAUGCCUGCAGGUCGACUCUAGAAAACAUG,binding signal,PUM1 PUF domain R6-KWA,2.73 log2 enrichment (interaction score)
GGCUAGAACUAGUGGAUCCCCCGGCGCCCGGCGGCUCGAGCCCGGGUAAGUGCAAAUAGUCUGCAUGCCGCCGGGCGCCAUGCCUGCAGGUCGACUCUAGAAAACAUG,binding signal,PUM1 PUF domain R6-KWA,4.16 log2 enrichment (interaction score)
GGCUAGAACUAGUGGAUCCCCCGGCGCCCGGCGGCUCGAGCCCGGGUAAGUGUAAAUAGUCUGCAUGCCGCCGGGCGCCAUGCCUGCAGGUCGACUCUAGAAAACAUG,binding signal,PUM1 PUF domain R6-RFG,3.56 log2 enrichment (interaction score)
same,binding signal,PUM1 PUF domain R6-YHR,4.05 log2 enrichment (interaction score)
same,binding signal,PUM1 PUF domain R4-SRA,4.71 log2 enrichment (interaction score)
same,binding signal,PUM1 PUF domain R6-KWA,2 log2 enrichment (interaction score)
same,binding signal,PUM1 PUF domain R6-SHK,3.34 log2 enrichment (interaction score)
same,binding signal,PUM1 PUF domain R6-LHS,2.24 log2 enrichment (interaction score)
same,binding signal,PUM1 PUF domain R8-RHC,3.41 log2 enrichment (interaction score)
same,binding signal,PUM1 PUF domain R5-LSR,0.51 log2 enrichment (interaction score)
